# Experimental data: PubChem BioAssay AID2556 (The Scripps Research Institute Molecular Screening Center, 2010)
# Values without a mark were called inactive. Active and inactive are the calls of the source. How the calls were made is not given here.
# Experiment: xanthine oxidase superoxide generation blockade – biochemical, counter-screen for NOX1 inhibitor project, late-stage follow-up (AID 2556)
# Settings: xanthine oxidase superoxide assay
row,Compound,IC50
1,c1ccc2c(c1)Nc1nc3ccccc3nc1N2,3.5 µM (active)
2,FC(F)(F)c1ccc2c(c1)Nc1ccccc1S2,20.7 µM
3,COc1cc(-c2nc(-c3ccccc3)c(-c3ccccc3)[nH]2)ccc1O,11.2 µM
4,CN(C)c1ccc(NC(=O)Nc2ccc(OCc3ccccc3)cc2)cc1,2 µM (active)
5,Cc1cc(Cl)ccc1NC(=S)NNC(=S)Nc1ccc(F)cc1,11 µM
6,O=C(Oc1ccccc1N1CCCCC1)c1sc2ccccc2c1Cl,11.1 µM
